# Rows were chosen to be rich in hits. Some 6.7% of all compounds tested hit in one or more screens of this group.
# KB-3-1 cytotox: qHTS assay for MDR1-selective chemotherapeutics: Primary screen using the parental adenocarcinoma cell KB-3-1; KB-3-1 viability, CellTiter-Glo ATP luminescence, 72 h; Potency, µM (highest dose often 46.1 µM), hits mostly cytotoxic; 400,000 compounds, 1.4% hits; AID 1347075, 2019; also: % is scaled to controls: 0 for no effect and ±100 for the full control effect; nearly all actives have a fitted effect of over 60% in size
#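 Cytotoxicity in the drug-sensitive parental line KB-3-1 was scored as loss of CellTiter-Glo luminescence following 72 h incubation with compound. Values come from curve fitting of normalized concentration-response data.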
# KB-V1 MDR tox: qHTS assay for MDR1-selective chemotherapeutics: Primary screen using the drug-selected MDR subline cells KB-V1. KB-V1 MDR cells viability, CellTiter-Glo, 72 h. Potency, µM (top dose mostly 46.1 µM), actives largely listed as cytotoxic. 400,000 compounds, 3.4% hits; also: % is scaled to controls: 0 for no effect and ±100 for the full control effect; nearly all actives have a fitted effect of over 60% in size
#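 Luminescent ATP read-out (CellTiter-Glo, 10 min) measures survival of drug-selected KB-V1 MDR cells after 72 h, 37 degrees C compound exposure. Medium: phenol-red-free DMEM, 10% FBS. Values from fitted concentration-response curves.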
# SW480 rerep: A quantitative high throughput screen for small molecules that induce DNA re-replication in SW480 colon adenocarcinoma cells. 340,000 compounds, 1.8% hits. SW480 DNA re-replication, Hoechst DNA content imaging, 48 h. Potency, µM (titrated, usually from 46.1 µM), without a hit: at the top dose re-replication activation, actives largely listed as activators; also: % of control where 0% means no effect; nearly all actives have a fitted effect of over 55% in size
#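 Readout is total intensity of Hoechst-stained nuclei, excited at 405 nm and collected at 500-530 nm. Compound treatment lasted 48 hr at 37 C in 5% CO2 before staining.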
# MCF10A rerep: A quantitative high throughput screen for small molecules that induce DNA re-replication in MCF 10a normal breast cells. MCF 10A DNA re-replication, Hoechst nuclear intensity, 48 h. Potency, µM (series often up to 46.1 µM), without a hit: at the top dose activity, positive = re-replication, most hits filed as activators. 350,000 compounds, 2.9% hits; also: % of control where 0% means no effect; nearly all actives have a fitted effect of over 50% in size
# PINK1 expr mod: A Quantitative High throughput Screen to Identify Chemical Modulators of PINK1 Expression | Potency, µM (series often up to 76.6 µM), inactives show at the highest dose activation (PINK1 increase), actives largely listed as activators | PINK1 immunofluorescence, high-content cytometry, 24 h | 410,000 compounds, 0.2% hits | AID 624263, 2012; active = well fitted activation curve with a large enough effect; inconclusive = small, poorly fitted or top-dose-only effect; cell line not stated here; also: % of control where 0% means no effect; nearly all actives have a fitted effect of over 65% in size
#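 Compound titrations (5 concentrations, 24 h) on a stable cell line; DMSO and CCCP controls. Endpoint: fixed-cell PINK1 immunofluorescence with mitochondrial, cell and nuclear markers, scanned by microplate cytometer.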
# The depositor's hits bear a star; i = inactive; ? = inconclusive; . = not tested or not shown; ! = not active in a repeat; [ ] = another dose, or the depositor's remark. Unless noted, calls follow the shape of the dose curve; as a rule, active = well fitted curve in the direction sought with a large enough effect; inconclusive = small, poorly fitted or top-dose-only effect, or another doubt; inactive = no such curve, though single readings can be large; an effect the other way counts as inactive or inconclusive. Potency is read from the fitted curve at half-maximal effect.
SMILES,KB-3-1 cytotox,KB-V1 MDR tox,SW480 rerep,MCF10A rerep,PINK1 expr mod
CC(C)=CCc1c2c(c3occ(-c4ccc(O)c(O)c4)c(=O)c3c1O)C=CC(C)(C)O2,?,i,15%,9.2µM*,0%
O=C(Nc1cccn(Cc2c(F)cccc2Cl)c1=O)NC1CCCCC1,2.6µM*,?,18µM*,21µM*,3%
Cc1ccc(/C=C2\CCOC2=O)cc1,i,i,10%,-5%,0%
COc1ccc(-c2nnc(SCc3cc(=O)c4cc(C)cc(C)c4[nH]3)n2C)cc1,8.2µM*,?,.,.,3%
Cc1oc(-c2ccc(Cl)cc2)nc1CSCC(=O)NCc1ccccc1Cl,?,?,.,.,0%
O=C1C(Cl)=C(NCCCO)C(=O)c2ccccc21,23µM*,i,?,?,-1%
CCN1CCC(N[C@H]2C[C@@H](C(=O)NC)N(Cc3cccc4ccccc34)C2)CC1,.,.,.,.,0%
COc1cc(C=CC(=O)OCC=Cc2ccc3c(c2)OCO3)cc(OC)c1OC,.,.,6%,?,5%
Cn1ccnc1C(=O)c1cccc(Br)c1,i,i,1%,0%,0%
COc1ccc(N(C(=O)CCl)C(C(=O)NCCc2ccccc2)c2cccs2)cc1 (configuration not stated),7.3µM*,18µM*,3.3µM*,?,-5%
CCOC(=O)N1CCN(/[N+]([O-])=N/OCOC)CC1,.,.,.,.,0%
CCOC(=O)Cn1nnnc1CN(Cc1ccc(OC)cc1)Cc1cc2cc(C)ccc2[nH]c1=O,i,i,2%,23µM*,-1%[38.3 µM]
COc1cc2c(cc1OC)CN(C(C)C(=O)N1CCc3ccccc31)CC2 (configuration not stated),?,?,?,?,4%
c1ccc(CNc2nc(NCc3ccccc3)c3sccc3n2)cc1,i,i,.,.,?
COc1ccc(NC(=O)N2CCCC(c3nc(-c4ccc(OC)cc4)no3)C2)cc1 (configuration not stated),i,i,5%,18%,0%
COc1cc(CN2CCC3(CCC(CNC(=O)c4ccco4)O3)CC2)ccc1O (configuration not stated),.,.,.,.,0%
CCOC(=O)Cn1c(S(=O)(=O)Cc2cccc(F)c2)nc(-c2ccccc2)c1-c1ccccc1,i,21µM*,?,?,2%[38.3 µM]
C#Cc1cccc(C(=O)NCc2nc(-c3ccccc3NC(C)=O)oc2C)c1,.,.,.,.,-1%
COc1ccc([C@H]2[C@H](C(=O)OC(C)(C)C)N3N=Cc4ccccc4C3C23C(=O)c2ccccc2C3=O)c(OC)c1 (some centres not stated),?,?,?,7%,3%
Cc1ccc2nc(-c3ccccc3)c(Cc3ccsc3)n2c1,?,21µM*,.,.,0%
Cc1cc2nc(C(C)(C)C)c(Cc3ccsc3)n2c(C)c1Br,i,i,.,.,?
C=CCNC(=O)C1CCN(c2cnccn2)CC1,i,?,-50%,0.23µM*,4%
CC(C)C[C@@H](CO)N(Cc1ccccc1)S(=O)(=O)N(Cc1ccccc1)[C@H](CO)CC(C)C,?,21µM*!,11%,?,-2%
CC1=NN(C(=O)Cn2nc([N+](=O)[O-])cc2C)C(O)(C(F)(F)F)C1 (configuration not stated),i,i,-1%,2%,4%
Cc1c(Cl)sn(-c2ccc(Cl)cc2)c1=O,16µM*,?,1.8µM*,3.3µM*,4%
SMILES,KB-3-1 cytotox,KB-V1 MDR tox,SW480 rerep,MCF10A rerep,PINK1 expr mod
CC[N+]1(CC(=O)c2ccc(OC)cc2)CCCCC1,i,i,.,.,.
O=C(NCCc1nc2ccccc2n1Cc1ccc(Cl)cc1)c1ccccc1,i,?,.,.,4%
COc1cc2c(cc1NC(=O)CSc1ccc(C)cc1)oc1ccccc12,i,i,21%,?,2%[38.3 µM]
COc1ccc2c(c1)-c1c(ssc1=S)C(C)(C)N2,i,?,-4%,12µM*,.
CC(C)(C)C1CCC(=O)N(CCSc2ccccc2)CC1 (configuration not stated),i,?,30%,?,7%
CN(Cc1ccccc1)C(=O)C1CCCN(Cc2cccc(Cl)c2)C1 (configuration not stated),?,i,-43%,0.29µM*,2%
COc1ccc(OC)c(-c2cc(C3CCN(C(=O)OC(C)(C)C)CC3)[nH]n2)c1,i,i,8%,?,1%
COc1ccc(CCN2C(=O)CC(C(N)=O)SC2=Nc2ccccc2)cc1OC (configuration not stated),i,21µM*,-2%,4%,-1%
O=C(Nc1ccccc1)OCCOc1ccc(Br)cc1,i,i,22%,18µM*,6%
COc1ccc(C(=O)Nc2ccc3ccccc3c2)c(OC)c1,?,18µM*,1%,?,-1%
O=C(COCc1cc(-c2cccs2)on1)N1CCN(c2ccc(F)cc2)CC1,i,i,.,.,0%
COC(=O)c1c(NC(=O)Cc2ccccc2)sc2c1C(C(=O)OC)CC2 (configuration not stated),i,i,-11%,19%,2%
O=C1C2C3C=CC(C3=C(c3ccccc3)c3ccccc3)C2C(=O)N1Cc1ccccc1 (configuration not stated),?,23µM*,?,?,-1%
Nc1ccccc1N1C(=O)c2cccc3cccc(c23)C1=O,i,?,18µM*,8.2µM*,-2%
CCCCCCCCC/C(=N\O)c1ccccn1,?,i,?,15µM*,5%
COc1ccc(NCc2cc3cc4c(cc3n(CC(=O)Nc3ccc(C)cc3)c2=O)OCO4)cc1,i,i,.,.,0%
COc1ccc2nc3ccccc3nc2c1NC(=O)c1ccc(Br)cc1,i,i,0%,?,14µM*
Cc1cc(C)cc(Cn2c(C)c(C(=O)N(C)Cc3ccc(F)cc3)sc2=O)c1,i,?,.,.,0%
COc1cc(-c2nnc(SCc3cc(=O)oc4cc(O)c(O)cc34)o2)cc(OC)c1OC,i,i,13%,?,0%[38.3 µM]
CCNc1ccc(S(=O)(=O)C(F)(F)F)cc1NC(=O)C12CCC(CC1)C2,i,i,9%,9%,.
Cc1nc(NCc2ccco2)c2c(C)c(C)sc2n1,12µM*,?,?,24%,15%[38.3 µM]
O=C(O)CSc1cc(NS(=O)(=O)c2cccc([N+](=O)[O-])c2)c2ccccc2c1O,?,5.8µM*,21µM*,2.1µM*,13%
CCc1cc(=O)oc2c3c(cc(OCC(=O)NCc4cccnc4)c12)OC(C)(C)CC3,i,?,1%,-37%,0%
